Mcl1 Bid PPI = Mcl-1/Bid interaction inhibition; TR-FRET Mcl-1/Bid-Dy647 peptide binding, 1536-well; actives 0.97% (n = 220,000); Q07820; inhibition, % at 21.7 µM;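 active means compounds that cut the binding signal by more than half at the single screening dose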;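 further: His-tagged Mcl-1 with europium anti-His antibody binding Bid BH3 peptide; 0% = Mcl-1 plus peptide wells and 100% = peptide-only wells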
GLD-1 TGE inh = GLD-1-TGE RNA interaction inhibition (C. elegans); AID 2280; purified GLD-1 + fluorescein TGE RNA, fluorescence polarization; Q17339; inhibition, % at 5.96 µM; actives 0.44% (n = 320,000);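 active means percent inhibition above a per-plate cutoff, the plate mean of test compounds plus 3 SD, cut at about 30% in these data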;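 further: 0% = DMSO wells with GLD-1 and probe and 100% = wells lacking GLD-1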
Target sequence (Q17339 whole entry, looked up): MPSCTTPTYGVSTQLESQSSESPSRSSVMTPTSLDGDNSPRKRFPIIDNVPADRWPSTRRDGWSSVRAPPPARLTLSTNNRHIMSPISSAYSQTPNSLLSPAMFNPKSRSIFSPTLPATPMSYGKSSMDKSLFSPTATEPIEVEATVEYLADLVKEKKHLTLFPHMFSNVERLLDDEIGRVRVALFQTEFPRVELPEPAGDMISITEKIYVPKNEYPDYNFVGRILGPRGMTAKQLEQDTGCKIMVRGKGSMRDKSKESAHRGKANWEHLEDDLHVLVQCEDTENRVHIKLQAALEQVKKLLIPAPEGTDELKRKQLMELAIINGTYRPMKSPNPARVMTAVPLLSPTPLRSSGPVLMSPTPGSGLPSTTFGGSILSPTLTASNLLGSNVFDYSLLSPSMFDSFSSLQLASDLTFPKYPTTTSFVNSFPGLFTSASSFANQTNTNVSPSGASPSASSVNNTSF
BCLXL inh = Bcl-xL (human) inhibition | inhibition, % at 10.9 µM | Q07817 | actives 0.7% (n = 320,000) | AID 2129 | GST-Bcl-xL / FITC-Bim BH3 peptide fluorescence polarization;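 active means inhibition above the mean of all tested compounds plus 3 SD, cutoff set per campaign, cut at about 30% in these data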;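 further: 0% = DMSO wells and 100% = unlabeled Bim-BH3 peptide competitor; inhibitors lower millipolarization by displacing the labeled peptide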
Target sequence (Q07817 whole entry, looked up): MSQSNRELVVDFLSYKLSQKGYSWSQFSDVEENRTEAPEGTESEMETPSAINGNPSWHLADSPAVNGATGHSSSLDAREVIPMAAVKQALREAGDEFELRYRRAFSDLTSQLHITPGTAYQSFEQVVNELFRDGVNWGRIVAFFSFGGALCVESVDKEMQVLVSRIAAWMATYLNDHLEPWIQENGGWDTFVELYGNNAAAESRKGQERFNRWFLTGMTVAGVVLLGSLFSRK
Bim-Mcl-1 = disrupts Bim peptide binding to human Mcl-1. Bead-based flow cytometry, Bim peptide-Mcl-1 binding. inhibition, % at 10 µM. actives 0.1% (n = 190,000); in the data active means inhibition above about 40%;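 further: 0% = no compound tracer wells and 100% = peptide blocker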
Mcl1 Noxa PPI = disrupts binding of human Mcl-1 to Noxa peptide; inhibition, % at 21.7 µM; actives 1.5% (n = 220,000); TR-FRET Mcl-1/Noxa peptide binding, 2 h; Q07820;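 active means compounds that cut the protein-peptide binding signal by more than 50% relative to plate controls in a single-dose test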;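 further: His-tagged Mcl-1 with rhodamine Noxa BH3 peptide and terbium anti-His antibody; 0% = Mcl-1 plus Noxa peptide wells and 100% = peptide-only wells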
MCL1 BIM primary = disrupts human MCL1 binding to BIM-BH3 peptide; AID 2057; inhibition, % at 10.9 µM; actives 0.68% (n = 320,000); GST-MCL1 / FITC-Bim-BH3 fluorescence polarization; Q07820;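 active means inhibition above the mean inhibition of all tested compounds plus 3 SD, set per campaign, cut at about 40% in these data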;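 further: 0% = DMSO wells and 100% = unlabeled Bim-BH3 peptide control; higher means more loss of mP so more displacement of Bim peptide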
* marks the source's active call; other numbers are inactive results; · = no result given. The list is not random: actives were taken first. Their share in the collection is about 2.3%.

SMILES | Mcl1 Bid PPI | GLD-1 TGE inh | BCLXL inh | Bim-Mcl-1 | Mcl1 Noxa PPI | MCL1 BIM primary
N#CC1=C(N)C(C#N)(C#N)C(c2cccnc2)C2CN(C(=O)OCc3ccccc3)CC=C12 (centres undefined) | -21 | 10 | 16 | -1 | -2 | 18
CCC1c2ccc(C)n2CCN1C(=O)Nc1cc(Cl)ccc1OC (centres undefined) | -34 | 38* | 56* | -8 | -4 | 53*
Cc1cc(C(=O)COC(=O)c2ccc(Cl)c(S(N)(=O)=O)c2)c(C)n1C1CC1 | · | -1 | 2 | · | · | 2
COc1ccc(CCNC(=O)c2cc(-c3ccccn3)nc3c(Cl)cccc23)cc1OC | -25 | 4 | 4 | 88* | 8 | 17
O=C(Cc1ccccc1[N+](=O)[O-])OCC(=O)c1ccccc1Br | · | 6 | · | · | · | ·
CC(=O)Nc1ccc2nc(NC(=O)c3ccc([N+](=O)[O-])s3)sc2c1 | 18 | 4 | 2 | · | 73* | 18
CC(=O)Nc1cccc(NC(=O)c2cccc(-c3ccc(O)cc3)c2)c1 | · | -1 | 2 | · | · | 4
COc1ccc(C(CC(=O)N2CCN(c3ccccc3)CC2)c2c(OC)cc(OC)c3c(-c4ccccc4)cc(=O)oc23)cc1 (centres undefined) | -49 | · | · | · | 3 | ·
C=CCNC(=O)c1cccc2c1C(=O)c1ccc(N3CCCC3)cc1S2(=O)=O | · | 43* | · | · | · | ·
O=C(NCCS(=O)(=O)N1CCN(c2ccccc2)CC1)C1CCCC1 | · | -1 | -2 | · | · | -1
CCCCC1=CC2=CC(=O)C(C)(OC(=O)CC)C(=O)C2=CN1Cc1ccc(OC)cc1 (centres undefined) | -87 | 17 | 21 | · | -10 | 24
CCCC(=O)Nc1ccc2oc(-c3cccnc3)nc2c1 | 86* | -4 | 2 | -2 | -2 | -4
Cc1cc2nn(-c3cccc4ccccc34)nc2cc1N | 0 | 2 | 7 | 20 | 42 | 4
CC(C)c1c(C(=O)N/N=C/c2ccccc2OCc2c(F)cccc2Cl)nnn1-c1nonc1N | · | 0 | 3 | · | · | 10
Cc1ccc(NC(=O)c2cc(-n3cnnc3)ccc2Cl)cc1 | -10 | 0 | -2 | 1 | 5 | -2
O=C(/C=C/c1cccc([N+](=O)[O-])c1)Nc1ccc(NC(=O)c2cccs2)cc1 | 81* | 2 | 7 | 1 | 59* | 6
COc1ccc(-c2nn(CCC(=O)O)cc2/C=C2\SC(N)=NC2=O)cc1 | -35 | -5 | 1 | -2 | 67* | 9
COc1cc(NC(=S)NC(=O)c2ccco2)ccc1NC(=O)C(C)C | -14 | -2 | 7 | -3 | -1 | 5
CC(C)CCn1c(=O)c2sccc2n2c(CCCC(=O)N3CCN(c4ccccn4)CC3)nnc12 | · | 3 | 71* | · | · | 5
C=CCn1cc(C(=O)NCc2ccco2)c(=O)c2cc(S(=O)(=O)N3CCCCCC3)ccc21 | 91* | 6 | 2 | -1 | 1 | 2
CCn1nc([N+](=O)[O-])c(C(C#N)c2nc3cc(C(F)(F)F)ccc3s2)c(Cl)c1=O (centres undefined) | 36 | 15 | 7 | 4 | 90* | 6
C=CCc1ccc(OCCCN2CCCC(C)C2)c(OC)c1 (centres undefined) | 59* | 9 | 7 | -4 | 12 | 7
CC(=O)Oc1ccc(Cl)cc1/C=C/c1ccc2ccccc2n1 | 97* | 9 | 2 | -7 | 22 | -1
O=C(Nc1ccccn1)c1ccc([N+](=O)[O-])cc1Cl | 94* | 0 | 2 | -3 | 2 | -2
COc1ccc([C@H]2CC(=O)C=C(c3ccc(CNC(=O)OC(C)(C)C)cc3)C2)cc1 | · | -2 | 3 | · | · | 8
SMILES | Mcl1 Bid PPI | GLD-1 TGE inh | BCLXL inh | Bim-Mcl-1 | Mcl1 Noxa PPI | MCL1 BIM primary
Cc1ccc(S(=O)(=O)N2CCOCC2)cc1NC(=O)CN1CCN(c2ccc(O)cc2)CC1 | -157 | 4 | 17 | -1 | 52* | 16
Cc1ccnc2nc(C(=O)OCC(=O)Nc3ccccc3C(C)(C)C)nn12 | -15 | 6 | -5 | -5 | 10 | -3
O=C(COC(=O)c1ccccc1O)Nc1ncc(Cl)cc1Cl | -73 | 10 | 36* | 0 | 44 | 40*
CC(C)=C1C(=O)NN(c2ccc(F)c(Cl)c2)C1=O | -10 | -9 | -12 | 0 | -8 | -31
O=C(Cn1c(=O)oc2ccccc21)Nc1ccc(F)cc1 | · | 7 | 3 | · | · | -2
NC(=O)/C(=C/c1ccco1)NC(=O)c1ccc(Br)o1 | · | 24 | 39* | · | · | 40*
O=C(Cn1cc(SCc2ccc(Cl)cc2)c2ccccc21)N1CCOCC1 | 52* | 1 | 4 | -4 | 2 | 0
O=C(c1ccccc1CCc1ccccc1)N1CCOCC1 | 57* | 1 | 5 | -4 | 2 | -4
CC1(C)OC(=O)N(Cc2ccco2)C1(C)O (centres undefined) | 51* | 5 | 0 | 1 | 7 | 0
CN1CCCC1CCNc1ccc2sc3ccccc3c(=O)c2c1 (centres undefined) | · | 39* | 33* | · | · | 31
CCNC(=S)N1CCC(C(=O)c2ccc3c(c2)OCCO3)CC1 | -39 | -4 | 6 | 4 | -7 | 3
Cc1nnc(NC(=O)c2sc3nc(-c4cccs4)cc(C(F)(F)F)c3c2N)s1 | 45 | -37 | 21 | 2 | 98* | 8
Cc1ccc(-c2cc(C(=O)N3CCN(c4ccc(F)cc4)CC3)c3ccccc3n2)o1 | -62 | -3 | 5 | 0 | 44 | 11
Cc1nc2ccccc2c2oc(C(=O)Nc3ccc(C(C)C)cc3)cc12 | 3 | 11 | 4 | -9 | 6 | 3
